What all share (assay): log2 fold change, soluble protein after heating vs DMSO (PISA); higher = thermal stabilisation; K562 lysate, 10 uM; active = over 0.2 and 3.5 SD of the protein, either way, in both replicates (recomputed)
Compound in assay [1]: NCC(=O)Nc1ccc(-n2nc(C(F)(F)F)cc2-c2ccc3c(ccc4ccccc43)c2)cc1
Put shortly:
(§1)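 Log-two fold change in thermal stability relative to solvent controls is reported from duplicates. For each sample, crude K562 extract from dounce-homogenised pellets in PBS pH 7.4 with 1 mM MgCl2, at 1 mg/mL protein, was treated with 10 μM compound for 30 min. Aliquots heated for 3 min across 48°C-58°C were pooled, brought to 0.5% NP-40 at 4°C and cleared at 21,000xg for 90 min. The supernatant was quantified by TMTpro 16plex LC-MS/MS with channel sums equalised.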

Compound in another assay: O=C(CCCCCCC(=O)Nc1ccccc1)NO [vorinostat]
Put shortly: as §1

Compound in a further assay: O=C(O)c1ccc2c(c1)nc(Nc1cccc(Cl)c1)c1ccncc12 [silmitasertib]
Put shortly:
as §1

Compound in assay [2]: O=C1NC(=O)C(c2cnc3ccccn23)=C1c1cn2c3c(cc(F)cc13)CN(C(=O)N1CCCCC1)CC2
In short, it runs like this:
as §1

Compound in the next assay: c1cn2cc(-c3ccc4cn[nH]c4c3)nc(Nc3ccc(N4CCOCC4)cc3)c2n1 [entospletinib]
Put shortly: as §1

Targets with a hit are over-represented here; the source holds about 8,800 in all. About 0.5% of all pairs of compound and target were hits. Values without a mark were called inactive.

Sequence of UniProt P07355 (P07355 whole entry, looked up): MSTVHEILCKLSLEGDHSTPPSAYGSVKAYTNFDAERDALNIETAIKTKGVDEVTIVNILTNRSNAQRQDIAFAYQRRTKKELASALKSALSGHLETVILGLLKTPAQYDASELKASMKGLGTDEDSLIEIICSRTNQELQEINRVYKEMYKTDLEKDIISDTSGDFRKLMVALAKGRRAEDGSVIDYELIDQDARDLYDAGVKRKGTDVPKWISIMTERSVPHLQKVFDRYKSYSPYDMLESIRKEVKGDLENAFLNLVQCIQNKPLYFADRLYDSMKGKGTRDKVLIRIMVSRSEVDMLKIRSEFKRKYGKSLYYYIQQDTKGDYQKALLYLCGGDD
Sequence of UniProt Q5T5U3 (Q5T5U3 whole entry, looked up): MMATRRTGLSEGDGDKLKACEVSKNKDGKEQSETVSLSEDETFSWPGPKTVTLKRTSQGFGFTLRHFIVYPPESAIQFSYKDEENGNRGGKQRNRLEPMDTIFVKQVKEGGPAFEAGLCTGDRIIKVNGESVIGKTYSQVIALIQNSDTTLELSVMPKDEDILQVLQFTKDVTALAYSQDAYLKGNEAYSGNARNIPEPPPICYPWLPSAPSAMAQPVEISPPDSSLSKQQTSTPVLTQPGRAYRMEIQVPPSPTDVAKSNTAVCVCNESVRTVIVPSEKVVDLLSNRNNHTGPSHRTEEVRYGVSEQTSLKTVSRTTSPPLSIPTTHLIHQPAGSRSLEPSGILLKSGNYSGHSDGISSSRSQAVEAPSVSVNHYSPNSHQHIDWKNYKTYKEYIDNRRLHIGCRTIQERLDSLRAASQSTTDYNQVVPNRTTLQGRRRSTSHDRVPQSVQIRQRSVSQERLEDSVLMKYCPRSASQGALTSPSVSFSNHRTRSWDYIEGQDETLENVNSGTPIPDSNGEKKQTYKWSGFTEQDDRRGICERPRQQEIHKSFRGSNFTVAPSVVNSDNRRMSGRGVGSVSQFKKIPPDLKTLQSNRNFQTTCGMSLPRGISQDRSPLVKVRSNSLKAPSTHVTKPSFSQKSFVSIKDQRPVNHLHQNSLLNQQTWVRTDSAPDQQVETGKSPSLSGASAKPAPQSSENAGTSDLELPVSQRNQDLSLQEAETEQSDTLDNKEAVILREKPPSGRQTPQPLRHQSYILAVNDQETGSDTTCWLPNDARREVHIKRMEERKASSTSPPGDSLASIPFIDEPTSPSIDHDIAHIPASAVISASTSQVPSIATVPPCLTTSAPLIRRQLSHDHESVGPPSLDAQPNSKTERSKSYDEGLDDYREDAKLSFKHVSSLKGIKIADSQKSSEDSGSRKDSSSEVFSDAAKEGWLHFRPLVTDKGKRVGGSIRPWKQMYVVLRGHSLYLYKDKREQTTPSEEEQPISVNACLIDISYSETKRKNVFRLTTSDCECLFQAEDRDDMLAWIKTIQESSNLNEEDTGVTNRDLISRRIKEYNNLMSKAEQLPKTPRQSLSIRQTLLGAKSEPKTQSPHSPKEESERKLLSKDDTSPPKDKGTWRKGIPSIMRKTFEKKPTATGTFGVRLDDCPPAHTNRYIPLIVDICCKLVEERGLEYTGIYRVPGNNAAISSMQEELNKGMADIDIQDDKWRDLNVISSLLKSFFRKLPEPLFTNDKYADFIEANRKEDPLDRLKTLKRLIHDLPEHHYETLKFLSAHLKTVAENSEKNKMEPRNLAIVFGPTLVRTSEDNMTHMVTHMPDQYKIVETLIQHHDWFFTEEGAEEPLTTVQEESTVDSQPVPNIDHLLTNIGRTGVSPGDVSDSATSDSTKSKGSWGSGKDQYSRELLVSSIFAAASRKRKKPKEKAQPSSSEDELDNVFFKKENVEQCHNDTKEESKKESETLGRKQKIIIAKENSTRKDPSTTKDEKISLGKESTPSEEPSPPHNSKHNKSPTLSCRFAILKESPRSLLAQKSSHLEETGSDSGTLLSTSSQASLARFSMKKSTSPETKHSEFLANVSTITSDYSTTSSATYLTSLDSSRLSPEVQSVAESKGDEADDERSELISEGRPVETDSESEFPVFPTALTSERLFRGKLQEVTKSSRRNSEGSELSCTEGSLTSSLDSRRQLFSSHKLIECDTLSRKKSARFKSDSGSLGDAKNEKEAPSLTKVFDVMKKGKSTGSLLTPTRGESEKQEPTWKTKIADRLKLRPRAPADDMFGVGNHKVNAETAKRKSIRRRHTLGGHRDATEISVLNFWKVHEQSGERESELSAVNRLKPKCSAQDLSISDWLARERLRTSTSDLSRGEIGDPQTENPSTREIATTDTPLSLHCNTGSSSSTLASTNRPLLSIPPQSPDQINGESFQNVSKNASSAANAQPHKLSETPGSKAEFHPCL
Sequence of UniProt P10398 (P10398 whole entry, looked up): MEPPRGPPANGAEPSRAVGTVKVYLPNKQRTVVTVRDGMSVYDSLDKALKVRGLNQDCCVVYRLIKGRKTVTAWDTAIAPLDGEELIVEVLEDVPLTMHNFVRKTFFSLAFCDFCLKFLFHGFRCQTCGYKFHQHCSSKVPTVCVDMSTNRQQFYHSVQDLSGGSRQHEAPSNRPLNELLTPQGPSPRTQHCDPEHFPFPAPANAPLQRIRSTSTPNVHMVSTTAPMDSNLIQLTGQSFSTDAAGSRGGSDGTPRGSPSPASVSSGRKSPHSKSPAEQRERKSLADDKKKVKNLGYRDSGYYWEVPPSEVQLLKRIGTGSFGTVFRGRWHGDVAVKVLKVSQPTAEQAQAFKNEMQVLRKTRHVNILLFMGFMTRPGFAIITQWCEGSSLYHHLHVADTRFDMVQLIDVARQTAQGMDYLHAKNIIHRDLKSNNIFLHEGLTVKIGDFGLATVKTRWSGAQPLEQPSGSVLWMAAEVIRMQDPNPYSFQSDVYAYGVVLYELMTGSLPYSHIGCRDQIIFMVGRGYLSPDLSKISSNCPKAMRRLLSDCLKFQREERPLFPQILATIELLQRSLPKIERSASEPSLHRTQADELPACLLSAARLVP
Sequence of UniProt Q9UNA0 (Q9UNA0 whole entry, looked up): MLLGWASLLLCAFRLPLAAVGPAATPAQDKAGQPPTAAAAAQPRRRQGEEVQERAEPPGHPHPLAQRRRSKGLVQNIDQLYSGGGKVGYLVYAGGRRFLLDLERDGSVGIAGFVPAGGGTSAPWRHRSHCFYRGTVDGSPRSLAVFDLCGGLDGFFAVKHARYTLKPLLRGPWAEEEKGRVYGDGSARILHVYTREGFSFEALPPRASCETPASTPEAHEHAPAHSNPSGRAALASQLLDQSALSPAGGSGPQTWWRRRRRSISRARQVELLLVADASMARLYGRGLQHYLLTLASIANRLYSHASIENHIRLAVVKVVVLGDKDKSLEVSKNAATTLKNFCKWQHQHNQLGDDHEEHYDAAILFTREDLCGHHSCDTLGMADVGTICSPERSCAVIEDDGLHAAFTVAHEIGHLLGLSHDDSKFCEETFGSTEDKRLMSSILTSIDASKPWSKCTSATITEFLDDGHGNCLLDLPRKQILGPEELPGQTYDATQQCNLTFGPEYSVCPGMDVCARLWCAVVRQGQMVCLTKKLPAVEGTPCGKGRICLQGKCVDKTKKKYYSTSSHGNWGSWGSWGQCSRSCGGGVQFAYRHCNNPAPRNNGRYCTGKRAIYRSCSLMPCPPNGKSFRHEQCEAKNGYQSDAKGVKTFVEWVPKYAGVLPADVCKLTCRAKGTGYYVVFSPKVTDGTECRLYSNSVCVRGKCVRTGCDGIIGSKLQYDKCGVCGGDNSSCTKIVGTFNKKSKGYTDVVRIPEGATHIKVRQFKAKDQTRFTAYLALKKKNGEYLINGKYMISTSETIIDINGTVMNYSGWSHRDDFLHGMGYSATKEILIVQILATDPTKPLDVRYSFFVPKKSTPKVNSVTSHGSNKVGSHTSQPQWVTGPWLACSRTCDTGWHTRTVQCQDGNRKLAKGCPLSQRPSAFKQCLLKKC
Sequence of UniProt Q9NP73 (Q9NP73 whole entry, looked up): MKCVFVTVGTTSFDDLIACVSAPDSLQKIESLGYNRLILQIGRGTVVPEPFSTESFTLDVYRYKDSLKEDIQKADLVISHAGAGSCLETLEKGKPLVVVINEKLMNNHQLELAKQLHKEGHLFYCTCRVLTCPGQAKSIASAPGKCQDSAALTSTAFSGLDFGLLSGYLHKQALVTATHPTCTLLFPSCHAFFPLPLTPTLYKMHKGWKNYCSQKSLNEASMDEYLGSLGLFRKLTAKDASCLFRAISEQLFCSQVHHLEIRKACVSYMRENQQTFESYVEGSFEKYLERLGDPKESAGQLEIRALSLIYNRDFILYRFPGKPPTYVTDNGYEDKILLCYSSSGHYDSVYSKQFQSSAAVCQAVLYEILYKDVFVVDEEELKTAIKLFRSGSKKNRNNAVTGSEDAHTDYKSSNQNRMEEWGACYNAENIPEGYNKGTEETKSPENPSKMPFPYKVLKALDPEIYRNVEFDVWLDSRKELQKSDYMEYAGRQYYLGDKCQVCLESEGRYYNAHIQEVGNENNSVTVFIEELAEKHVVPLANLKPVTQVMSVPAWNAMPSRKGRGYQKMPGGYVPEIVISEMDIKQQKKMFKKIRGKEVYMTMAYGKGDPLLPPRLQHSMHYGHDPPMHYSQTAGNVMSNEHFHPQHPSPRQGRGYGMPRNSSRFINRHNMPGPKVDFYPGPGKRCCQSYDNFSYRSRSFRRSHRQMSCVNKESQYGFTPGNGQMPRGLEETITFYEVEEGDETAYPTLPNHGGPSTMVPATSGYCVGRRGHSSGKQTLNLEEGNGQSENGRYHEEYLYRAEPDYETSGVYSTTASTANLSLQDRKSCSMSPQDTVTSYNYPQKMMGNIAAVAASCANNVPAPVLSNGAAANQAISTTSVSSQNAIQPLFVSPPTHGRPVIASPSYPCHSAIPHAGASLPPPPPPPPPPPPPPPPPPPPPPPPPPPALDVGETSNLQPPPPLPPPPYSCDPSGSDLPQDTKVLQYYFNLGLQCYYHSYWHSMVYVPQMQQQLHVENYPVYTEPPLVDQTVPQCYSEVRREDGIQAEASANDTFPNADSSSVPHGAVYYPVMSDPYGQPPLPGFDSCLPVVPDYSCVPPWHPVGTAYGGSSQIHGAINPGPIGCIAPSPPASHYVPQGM

Regarding ACIN1 (UniProt E7EQT4), the log2 fold change in assay [1] was 0.076; with vorinostat, 0.079; in the assay with silmitasertib, -0.013; in assay [2], -0.013; with entospletinib it was 0.021.

As for ACLY (UniProt P53396), the log2 fold change in assay [1] is -0.008; with vorinostat it was -0.029; with silmitasertib, 0.012; in assay [2], -0.018; in the assay with entospletinib it was 0.014.

With ANXA2 isoform 2 (UniProt P07355), the log2 fold change in assay [1] was -0.015; with vorinostat, 0.023; with silmitasertib, -0.015; in assay [2], 0.003; with entospletinib it was 0.016.

As for ADAMTS5 (UniProt Q9UNA0), the log2 fold change was 0.137 in assay [1]; 0.028 in the assay with vorinostat; -0.065 with silmitasertib; 0.062 in assay [2]; -0.125 in the assay with entospletinib.

As for ARAF (UniProt P10398), the log2 fold change was -0.072 in assay [1]; -0.487 (active) with vorinostat; -0.023 with silmitasertib; 0.019 in assay [2]; -0.011 with entospletinib.

Turning to ALG13 (UniProt Q9NP73), the log2 fold change in assay [1] was -0.027; in the assay with vorinostat, -0.339 (active); in the assay with silmitasertib, -0.01; in assay [2], 0.014; with entospletinib, -0.082.

As for ARHGAP21 (UniProt Q5T5U3), the log2 fold change in assay [1] was 0.021; with vorinostat it was -0.364 (active); with silmitasertib, 0.014; in assay [2] it was -0.041; with entospletinib it was -0.104.

AFF1 isoform 2 (UniProt P51825): the log2 fold change in assay [1] was 0.019; with vorinostat it was -0.074; with silmitasertib, -0.046; in assay [2], -0.046; in the assay with entospletinib, -0.064.

The record behind these values is the supplement of paper PMC10849652.
